The values that follow come from PubChem BioAssay (NCATS).

Inconclusive results are not listed. Active and inactive are the calls of the source. Calls follow the shape of the dose curve; as a rule, active = well fitted cell-killing curve with a large enough effect; inconclusive = small, poorly fitted or top-dose-only effect; inactive = flat fitted curve, though single readings scatter.
% is scaled to controls: 0 for no effect and ±100 for the full control effect; potency is read from the fitted curve at half-maximal effect.

A short description of this experiment: NCATS anti-infectives library activity on HEK293 viability as a counter-qHTS vs the C. elegans viability qHTS (AID 1745854). Conditions: HEK293 viability counter-screen; series mostly up to 41.8 µM; activity change, negative = cytotoxicity: at the top concentration. The essentials:
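HEK293 cells (1,500/well) exposed 24 hr at 37C to 1:5 titrations, up to 41.7 uM final; counter-screen to a C. elegans viability qHTS. Viability by CellTiter-Glo luminescence after 10 min at room temperature; digitonin as control.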
In general terms: Quantitative high-throughput screening tests each substance at several concentrations.
Turning to `CC(=O)Cc1cc(=O)c2c(C)cc(O)c(C3OC(CO)C(O)C(O)C3O)c2o1` (stereo not drawn), the “activity change, negative = cytotoxicity” value was 2.7% (inactive). Still for that read-out and setting: to `CC(C)c1cnn2c(NCc3ccccc3-n3cccn3)nc(OC3CCCNC3)nc12` (stereo not drawn) belongs -26.4% (inactive); to `O=c1cc(-c2ccc(O)c(O)c2)oc2c([C@@H]3O[C@H](CO)[C@@H](O)[C@H](O)[C@H]3O)c(O)cc(O)c12`, 1.43% (inactive). With `O=[N+]([O-])c1ccc(S(=O)(=O)N2CCN(c3ccnc4cc(Cl)ccc34)CC2)c([N+](=O)[O-])c1`, the Potency is 10 µM (active). Regarding `O=S(=O)(Cl)c1ccc(-c2ccccc2)cc1`, the “activity change, negative = cytotoxicity” value is 9% (inactive). `CCNC(=O)c1cc2c(-c3cc(C(C)(C)O)ccc3Oc3c(C)cc(F)cc3C)cn(C)c(=O)c2[nH]1`: the “activity change, negative = cytotoxicity” value is -3.77% (inactive).

Consider `C=C(C)[C@@H]1CC[C@]2(C(=O)O)CC[C@]3(C)[C@H](CC[C@@H]4[C@@]5(C)CC[C@H](OC(=O)CC(C)(C)C(=O)O)C(C)(C)[C@@H]5CC[C@]43C)[C@@H]12`, for which the “activity change, negative = cytotoxicity” value is 0.694% (inactive).

As to `O=C(O)[C@H]1O[C@@H](Oc2cc3oc(-c4ccccc4)cc(=O)c3c(O)c2O)[C@H](O)[C@@H](O)[C@@H]1O`, the “activity change, negative = cytotoxicity” value was -29.6% (inactive).

With `Cn1c(Cn2ccc(C(F)(F)F)c(Oc3cc(Cl)cc(C#N)c3)c2=O)n[nH]c1=O`, the “activity change, negative = cytotoxicity” value is -8.49% (inactive). `CC(=O)N[C@@H](CC(=O)O)C(=O)N[C@@H](CCC(=O)O)C(=O)N[C@H](C(=O)N[C@H](C=O)CC(=O)O)C(C)C`: the “activity change, negative = cytotoxicity” value was -18.8% (inactive). For the compound `CC(C)=C1C/C=C(\C)CC/C=C(\C)CC1=O`, the “activity change, negative = cytotoxicity” value is 11.8% (inactive). Take `Cc1ccc(C2Nc3ccccc3C(=O)N2c2ccccc2)s1` (stereo not drawn): the “activity change, negative = cytotoxicity” value is 2.76% (inactive). Take `O=C(O)/C(S)=C/c1c[nH]c2ccc(F)cc12`: the “activity change, negative = cytotoxicity” value was 8.22% (inactive). Take `NC1=N[C@@](c2cccc(-c3cncnc3)c2)(c2ccnc(C(F)F)c2)c2cccc(F)c21`: the “activity change, negative = cytotoxicity” value was -15.9% (inactive). Take `CC(C)C1=C2[C@H]3CC[C@@H]4[C@@]5(C)CC[C@H](OC(=O)CC(C)(C)C(=O)O)C(C)(C)[C@@H]5CC[C@@]4(C)[C@]3(C)CC[C@@]2([C@@H](O)CN(CCN(C)C)Cc2ccc(Cl)cc2)CC1=O`: the “activity change, negative = cytotoxicity” value is 18.8% (inactive).

Regarding `O=C(Cc1ccccc1)Nc1nnc(NC2CCN(c3nnc(NC(=O)Cc4ccccc4)s3)CC2)s1`, the “activity change, negative = cytotoxicity” value was -5.28% (inactive). On to `O=C(O)CCc1ccc(O)cc1`, for which the “activity change, negative = cytotoxicity” value was 1.73% (inactive). For the compound `O=C(NCc1c(F)cc(F)cc1F)c1cn2c(c(O)c1=O)C(=O)N1C3CCC(C3)OC1C2` (stereo not drawn), the “activity change, negative = cytotoxicity” value was -16.2% (inactive). In the case of `Oc1ccc(OC2CCCCO2)cc1` (stereo not drawn), the Potency is 14.1 µM (active). In the case of `COc1cnc(-n2cnc(C)n2)c2c1c(C(=O)C(=O)N1CCN(C(=O)c3ccccc3)CC1)cn2COP(=O)(O)O`, the “activity change, negative = cytotoxicity” value is -20.7% (inactive). In the case of `Cc1ccc(C(=O)NCCCCCC(=O)Nc2ccccc2N)cc1`, the “activity change, negative = cytotoxicity” value is 17% (inactive). Take `Cc1cn2nc([C@@H]3CCCCN3C(=O)c3cc(Cl)ccc3NS(C)(=O)=O)cc2nc1N1CC[C@H](N)C1`: the “activity change, negative = cytotoxicity” value was 9.41% [at 18.2 µM] (inactive). On to `S=C(NCCc1ccccn1)Nc1ccc(Br)cn1`, for which the “activity change, negative = cytotoxicity” value is -6.44% (inactive). Regarding `S=C(S)O[C@H]1C[C@H]2C[C@@H]1[C@@H]1CCC[C@H]21`, the “activity change, negative = cytotoxicity” value is -14.1% (inactive). Regarding `COc1ccc(/C=C/C(=O)O)cc1O`, the “activity change, negative = cytotoxicity” value is -5.54% (inactive).

Regarding `COC(=O)c1cc(OC)c2c(c1-c1c(CO)cc(OC)c3c1OCO3)OCO2`, the “activity change, negative = cytotoxicity” value was 1.52% (inactive). Consider `COc1cc(O)c(CC=C(C)C)c2c1C(=O)CC(c1ccc(O)cc1)O2` (stereo not drawn), for which the “activity change, negative = cytotoxicity” value was 1.36% (inactive). Still for that read-out and setting: next, `O=C1CC(=O)c2c(Cl)c(Cl)c(Cl)c(Cl)c21`: -3.85% (inactive).
